PubChem BioAssay (NCI)
Compounds without any hit were thinned out: in the full panel of roughly 83,000, 20% have a hit.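 Step 1: grow cells in 96-well plates. Step 2: add test compound at a single concentration. Step 3: incubate 48 h. Step 4: record percent growth.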 Values without a mark were called inactive. Active and inactive are the calls of the source. How the source made its calls: active means growth percent below 10; inactive means the rest.

Experiments:
Test in all cases: NCI-60 one-dose screen, 48 h (100 = growth as untreated, 0 = no growth, -100 = all killed)
Details in all cases: 10 µM unless noted
HCT-15 colon = tested on: HCT-15 colon
HT29 colon = tested on: HT29 colon
SNB-19 CNS = tested on: SNB-19 CNS
U251 CNS = tested on: U251 CNS
PC-3 prostate = tested on: PC-3 prostate
SK-MEL-5 melanoma = tested on: SK-MEL-5 melanoma
UACC-62 melanoma = tested on: UACC-62 melanoma
LOX IMVI melanoma = tested on: LOX IMVI melanoma
SK-MEL-28 melanoma = tested on: SK-MEL-28 melanoma
SK-MEL-2 melanoma = tested on: SK-MEL-2 melanoma
EKVX NSCLC = tested on: EKVX NSCLC
SN12C renal = tested on: SN12C renal
UO-31 renal = tested on: UO-31 renal
TK-10 renal = tested on: TK-10 renal
ACHN renal = tested on: ACHN renal
CAKI-1 renal = tested on: CAKI-1 renal
CCRF-CEM leukemia = tested on: CCRF-CEM leukemia
MOLT-4 leukemia = tested on: MOLT-4 leukemia
A498 renal = tested on: A498 renal

Compound	growth (HCT-15 colon)	growth (HT29 colon)	growth (SNB-19 CNS)	growth (U251 CNS)	growth (PC-3 prostate)	growth (SK-MEL-5 melanoma)	growth (UACC-62 melanoma)	growth (LOX IMVI melanoma)	growth (SK-MEL-28 melanoma)	growth (SK-MEL-2 melanoma)	growth (EKVX NSCLC)	growth (SN12C renal)	growth (UO-31 renal)	growth (TK-10 renal)	growth (ACHN renal)	growth (CAKI-1 renal)	growth (CCRF-CEM leukemia)	growth (MOLT-4 leukemia)	growth (A498 renal)
COc1cc([N+](=O)[O-])c2ncccc2c1O	4.36% (active)	44.6%	6.29% (active)	53.3%	78.9%	-59.4% (active)	15.8%	66%	28.5%	4.77% (active)	105%	33.7%	25.6%	89.2%	88.8%	82.9%	61.3%	119%	
CCCCOc1ccc(/C=C2/SC(N3CCCC3)=NC2=O)cc1	97.2%	94.6%	92.8%	84.6%	88.7%	95.2%	87.4%	96.2%	101%	105%	94.5%	87.3%	82.4%	103%	103%	96.8%	84.3%	95.6%	91.3%
Cc1ccc(/C=C2\CN(C(=O)CCN3CCC(=NO)CC3)C/C(=C\c3ccc(C)cc3)C2=O)cc1	-27.9% (active)	-42.8% (active)	7.61% (active)	-49.6% (active)	11.7%	-23.6% (active)	-50.8% (active)	-89.7% (active)	-17.5% (active)	91.5%	8.39% (active)	-34.4% (active)	-86% (active)	20.2%	-38.8% (active)	5.48% (active)	1.97% (active)	3.31% (active)	46.6%
CC(C)(C)Nc1c(-c2cccs2)nc2ncccn12	102%	103%	95.9%	104%	95%	93.8%	95.8%	98.5%	113%	100%	104%	94.9%	86.9%	101%	107%	89.9%	89.9%	86.2%	80.1%
COc1cccc(-c2nc3sccn3c2-c2ccnc(NCCCNS(=O)(=O)c3ccc(F)cc3)c2)c1	19.4%	44.4%	62.3%	55.5%	9.93% (active)	-39.3% (active)	-38.3% (active)	23.1%	52.1%	21.2%	36.5%	29.9%		80.4%	22.6%	23.9%	10.6%	10.9%	48.7%
O=[N+]([O-])c1ccc(Sc2ncccn2)c([N+](=O)[O-])c1	38.9%	62.2%	99.3%	78.6%	32.9%	76.7%	60.7%	68.1%	71.9%	48.5%	65.8%	58.5%	1.15% (active)	53.7%	27.8%		-37.2% (active)	-25.8% (active)	72.5%
CCOC(=O)c1cc(C(=O)c2cc(OC)c(OC)c(OC)c2)n2c1ccc1ccccc12	25.7%	9.65% (active)	35.1%	49%	21.9%	9.89% (active)	32.1%	40.4%	55.9%	50.2%	52.2%	25.3%	32.2%	80.6%	33.5%	27.3%	8.36% (active)	33.4%	-10.9% (active)
Cc1ccc2[nH]c(=O)c3c(c2c1)Oc1ncn2nc(-c4ccco4)nc2c1C3c1ccc(Cl)cc1 (stereo not drawn)	91.6%	101%	88.2%	97.7%	93.7%	99%	101%	90.4%	103%	95.6%	90.9%	96.2%	84.9%	107%	94.6%	91.9%	97.4%	103%	96.8%
CCn1c2ccccc2c2cc(NC(=O)Nc3ccc([N+](=O)[O-])cc3C)ccc21	25.5%	17.9%	66.6%	31.5%	19.2%	48.1%	38.9%	39.2%	67.2%	53%	62.3%	55.6%	23.6%	53.8%	31.9%	-4.18% (active)	9.61% (active)	17.9%	65.7%
FC(F)(F)c1ccccc1-c1cn2c(ccc3ccccc32)n1	55.4%	42.2%	83%	88.5%	79.4%	80.7%	55.4%	74.5%	81.8%	51.8%	88.5%	88.3%	61.1%	125%	82.3%	58.7%	78.6%	107%	81.6%
COc1ccc(-c2nc(/C=C3/C(=O)Nc4ccc(F)cc43)c3ccccn23)cc1	107%	103%	101%	88.3%	108%	102%	106%	92.7%	105%	112%	123%	106%	97%	116%	96.5%	98.2%	93.9%	91.8%	
CCN1CCN(c2nc(NNC(=O)c3ccccc3)nc(N3CCN(C(c4ccccc4)c4ccccc4)CC3)n2)CC1	25.7%	1.28% (active)	72.5%	49.4%	48.5%	-92.4% (active)	80%	-44.6% (active)	82.9%	78.4%	66.6%	70.8%	30.8%	95.1%	81.1%	42.7%	39.4%	8.93% (active)	
Cc1ccc(C(=O)C2=Cc3cc4ccccc4n3Cc3cnnn32)cc1	107%	106%	93%	100%	87.7%	93.5%	85.1%	110%	102%	94.4%	107%	94.5%	95.8%	94.9%	109%	101%	103%	101%	107%
Cc1nc2c3c(ncn2n1)Oc1c(c(=O)[nH]c2ccccc12)C3c1ccc(Cl)cc1 (stereo not drawn)	99.6%	102%	92%	94.1%	83.4%	94.8%	90.6%	91.1%	110%	101%	86.6%	97%	64.5%	105%	96.1%	83.8%	96.5%	101%	95.4%
CCN(CC)CCC(CNc1ccnc2cc(Cl)ccc12)c1ccc(Cl)cc1 (stereo not drawn)	-9.14% (active)	-4.66% (active)	10.7%	-61% (active)	36.9%	-96.3% (active)	-74.5% (active)	-1.91% (active)	-91.8% (active)	-75.7% (active)	67.4%	42.2%	-84.7% (active)	-8.87% (active)	-74.5% (active)	-40.3% (active)	3.11% (active)	7.05% (active)	0.939% (active)
O=[N+]([O-])c1cnc(Sc2ccncn2)s1	-16% (active)	55.5%	103%	91.9%	14.4%	88.2%	70.4%	64.5%	-61% (active)	-58% (active)	61.7%	63.6%	-88.3% (active)	4.67% (active)	-97.8% (active)		-32.3% (active)	-42.3% (active)	88%
